From PubChem BioAssay
Activity calls are given as the source filed them.

Tests used:
[1] = optical density shifts of acrAB sulA E. coli – strain DRC41, OD650, 48 h, E. coli filamentation inducer project, primary screen (AID 1152); settings: higher = more signal, called active from +8 up or from −8 down;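 further: E. coli MC1000 strain DRC41 lacking acrAB efflux pump and sulA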
[2] = probe aLefty1 binding on compound microarray – biochemical, small-molecule microarray, 635/667 nm fluorescence, primary screen (AID 1153); settings: higher = more signal;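 further: score merges spot fluorescence with signal-to-noise ratio from the scanned slide images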
[3] = plasmodial surface anion channel blockers, osmotic lysis – cell-based, P. falciparum Indochina, OD700, 1 h, primary screen (AID 1154); settings: P. falciparum Indochina infected RBC osmotic lysis, higher = more signal, called active from +8 up or from −8 down
[4] = plasmodial surface anion channel blockers, osmotic lysis – cell-based, P. falciparum Indochina, OD700, 2 h, primary screen (AID 1155);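 further: lysis reports solute entry through the parasite surface anion channel PSAC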; settings: P. falciparum Indochina infected erythrocytes, higher = more signal, called active from +8 up or from −8 down
[5] = changes in parasitized red cell lysis, either direction – P. falciparum Indochina, OD700, 3 h, PSAC antagonist project, primary screen (AID 1156); settings: P. falciparum-infected erythrocytes, osmotic lysis, higher = more signal, called active from +8 up or from −8 down
[6] = plasmodial surface anion channel blockers, osmotic lysis – cell-based, P. falciparum Indochina, OD700, 18 h, primary screen (AID 1157); settings: P. falciparum Indochina infected erythrocytes, osmotic lysis OD700, 18 h; higher = more signal, called active from +8 up or from −8 down
[7] = S6 kinase pathway phospho-S6 level changes – cell-based, A549, cytoblot, luminescence, serum-stimulated, primary screen (AID 1158); settings: 5 h, higher = more signal;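 further: serum-stimulated A549 lung adenocarcinoma cells; signal is phosphorylated S6 detected by cytoblot immunostaining with HRP secondary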
[8] = biological target: NADPH oxidase 2 (Homo sapiens) (UniProt P04839); assay: compounds shifting NOX2 Amplex Red fluorescence – cell-based, HEK293-NOX2, PMA-stimulated, NOX inhibitor project, primary screen (AID 1159); settings: 45 min, higher = more signal, called active from +8 up or from −8 down; further: test concentration not given here
[9] = biological target: NADPH oxidase 4 (Homo sapiens) (UniProt Q9NPH5); assay: compounds shifting NOX4 Amplex Red fluorescence – cell-based, HEK293-NOX4, tetracycline-induced, NOX inhibitor project, primary screen (AID 1160); settings: HEK293-NOX4, Amplex Red H2O2 fluorescence, 45 min; higher = more signal, called active from +8 up or from −8 down
[10] = biological target: NADPH oxidase 5 (Homo sapiens) (UniProt Q96PH1); assay: compounds shifting NOX5 Amplex Red fluorescence – cell-based, HEK293-NOX5, NOX inhibitor project, primary screen (AID 1161); settings: HEK293-NOX5, ionomycin, 45 min, higher = more signal
[11] = compound effects on lung adenocarcinoma cell viability – A549, calcein-AM fluorescence, 48 h, basal, profiling panel (AID 1162); settings: higher = more signal; further: test concentration not given here
[12] = compound effects on differentiated 3T3-L1 adipocyte viability – cell-based, 3T3-L1 adipocytes, calcein-AM fluorescence, 48 h, basal, profiling panel (AID 1163); settings: 3T3-L1 adipocytes viability, higher = more signal; further: test concentration not given here
[13] = compound effects on hepatocellular carcinoma cell viability – HepG2, calcein-AM fluorescence, 48 h, basal, profiling panel (AID 1164); settings: higher = more signal; further: test concentration not given here
[14] = compound effects on multiple myeloma cell viability – MM1S, calcein-AM fluorescence, 48 h, basal, profiling panel (AID 1165); settings: higher = more signal;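 further: viability of MM1S multiple myeloma cells under basal unstimulated conditions; test concentration not given here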
[15] = calcein-AM signal in unstimulated myeloma cells – cell-based, calcein-AM fluorescence, 48 h, PK04 Diversity Set, profiling panel (AID 1166); settings: RPMI8226 myeloma viability, higher = more signal;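 further: cells grown under basal conditions without added stimulus; test concentration not given here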
[16] = JC-1 mitochondrial signal, unstimulated HepG2 cells – cell-based, JC-1 fluorescence, 24 h, 100 nL compound, profiling panel (AID 1167); settings: HepG2 mitochondrial potential, higher = more signal; further: test concentration not given here
[17] = JC-1 mitochondrial signal, unstimulated adipocytes – cell-based, JC-1 fluorescence, 3T3-L1 adipocytes, 24 h, 100 nL compound, profiling panel (AID 1168); settings: JC-1 mitochondrial fluorescence, higher = more signal, called active from +8 up or from −8 down; further: test concentration not given here
[18] = JC-1 mitochondrial signal, unstimulated myeloma cells – cell-based, JC-1 fluorescence, RPMI8226, 24 h, 100 nL compound, profiling panel (AID 1169); settings: JC-1 mitochondrial potential fluorescence, higher = more signal; further: test concentration not given here
[19] = JC-1 mitochondrial signal, unstimulated MM1S myeloma – cell-based, JC-1 fluorescence, 24 h, 100 nL compound, profiling panel (AID 1170); settings: MM1S mitochondrial potential, higher = more signal; further: test concentration not given here
[20] = resazurin metabolic signal in A549 cells – cell-based, resazurin fluorescence, 24 h, PK04 Diversity Set, profiling panel (AID 1171); settings: A549 viability, higher = more signal, called active from +8 up or from −8 down; further: test concentration not given here

NADPH oxidase 4 (Homo sapiens), sequence (Q9NPH5 whole entry, looked up): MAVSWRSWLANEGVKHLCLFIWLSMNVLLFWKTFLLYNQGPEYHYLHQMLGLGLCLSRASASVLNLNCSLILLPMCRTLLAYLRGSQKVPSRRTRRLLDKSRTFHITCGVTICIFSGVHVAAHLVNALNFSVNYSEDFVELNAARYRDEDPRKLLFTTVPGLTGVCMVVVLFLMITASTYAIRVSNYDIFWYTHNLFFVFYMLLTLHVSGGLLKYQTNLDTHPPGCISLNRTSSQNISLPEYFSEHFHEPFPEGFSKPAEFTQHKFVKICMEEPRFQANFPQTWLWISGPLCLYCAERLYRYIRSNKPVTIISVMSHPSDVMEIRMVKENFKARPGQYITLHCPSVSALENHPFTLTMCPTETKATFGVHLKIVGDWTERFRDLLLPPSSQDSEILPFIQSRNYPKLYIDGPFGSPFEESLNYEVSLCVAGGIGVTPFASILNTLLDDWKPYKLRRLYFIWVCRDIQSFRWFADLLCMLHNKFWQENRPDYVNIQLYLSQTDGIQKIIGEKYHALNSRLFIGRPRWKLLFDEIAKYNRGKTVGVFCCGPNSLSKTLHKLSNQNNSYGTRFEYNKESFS
NADPH oxidase 5 (Homo sapiens), sequence (Q96PH1 whole entry, looked up): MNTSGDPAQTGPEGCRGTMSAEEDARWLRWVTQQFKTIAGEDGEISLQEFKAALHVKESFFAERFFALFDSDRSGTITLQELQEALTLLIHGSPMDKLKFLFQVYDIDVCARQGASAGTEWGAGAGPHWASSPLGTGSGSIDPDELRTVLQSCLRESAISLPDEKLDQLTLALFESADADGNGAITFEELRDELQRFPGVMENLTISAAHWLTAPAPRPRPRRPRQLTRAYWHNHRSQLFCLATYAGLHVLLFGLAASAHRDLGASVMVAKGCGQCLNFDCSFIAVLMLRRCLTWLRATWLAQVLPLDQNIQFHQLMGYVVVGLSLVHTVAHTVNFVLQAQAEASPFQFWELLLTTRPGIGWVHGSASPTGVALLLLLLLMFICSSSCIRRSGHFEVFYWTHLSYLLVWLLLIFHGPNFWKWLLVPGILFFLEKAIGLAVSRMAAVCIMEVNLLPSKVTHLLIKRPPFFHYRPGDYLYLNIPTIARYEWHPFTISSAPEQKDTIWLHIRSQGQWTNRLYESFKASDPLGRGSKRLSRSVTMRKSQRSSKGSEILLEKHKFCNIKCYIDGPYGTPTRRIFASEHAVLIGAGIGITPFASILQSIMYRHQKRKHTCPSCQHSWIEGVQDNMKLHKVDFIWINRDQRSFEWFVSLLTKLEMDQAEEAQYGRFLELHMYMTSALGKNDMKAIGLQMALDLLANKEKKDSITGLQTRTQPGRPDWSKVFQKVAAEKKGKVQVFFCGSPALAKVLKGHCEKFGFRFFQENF
NADPH oxidase 2 (Homo sapiens), sequence (P04839 whole entry, looked up): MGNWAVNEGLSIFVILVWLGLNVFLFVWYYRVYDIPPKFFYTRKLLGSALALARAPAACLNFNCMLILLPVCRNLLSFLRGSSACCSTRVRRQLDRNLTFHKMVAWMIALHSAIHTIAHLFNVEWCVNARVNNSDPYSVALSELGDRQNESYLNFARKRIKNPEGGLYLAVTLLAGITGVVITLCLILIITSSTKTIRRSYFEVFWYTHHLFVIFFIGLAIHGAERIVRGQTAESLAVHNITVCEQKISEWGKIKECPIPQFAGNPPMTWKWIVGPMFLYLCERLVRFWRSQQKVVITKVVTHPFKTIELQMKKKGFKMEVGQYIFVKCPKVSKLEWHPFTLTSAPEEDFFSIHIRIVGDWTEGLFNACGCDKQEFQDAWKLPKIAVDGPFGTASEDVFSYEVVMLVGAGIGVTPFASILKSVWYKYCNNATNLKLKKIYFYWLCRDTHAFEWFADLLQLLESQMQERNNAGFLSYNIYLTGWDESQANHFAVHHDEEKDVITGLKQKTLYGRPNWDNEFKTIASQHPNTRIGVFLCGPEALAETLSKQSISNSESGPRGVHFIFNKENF

SMILES	z-score [1]	composite z-score [2]	z-score [3]	z-score [4]	z-score [5]	z-score [6]	z-score [7]	z-score [8]	z-score [9]	z-score [10]	z-score [11]	z-score [12]	z-score [13]	z-score [14]	z-score [15]	z-score [16]	z-score [17]	z-score [18]	z-score [19]	z-score [20]
CCC#CCN(Cc1ccccc1Br)[C@H](/C=C/c1ccccc1)[C@@H](O)Cc1ccccc1	0.625 (inactive)	-0.0035	1.79 (inactive)	1.15 (inactive)	-0.696 (inactive)	0.475 (inactive)	-0.218	-0.267 (inactive)	0.0785 (inactive)	-0.41	0.178	-0.0581	-0.124	-0.227	-2.42	-2.35	-1.44 (inactive)	-0.608	-0.32	1.36 (inactive)
CN1C(=O)C2C=CC(C(O)C3CC=CCC3)N(Nc3ccccc3)C2C1=O (stereo not given)	-1.08 (inactive)	0.346	0.756 (inactive)	0.0735 (inactive)	-0.139 (inactive)	0.459 (inactive)	-0.879	-1.81 (inactive)	-3.23 (inactive)	-3.05	-0.653	-1.14	-0.661	0.228	-1.56	-0.965	-0.117 (inactive)	0.116	-0.608	-0.293 (inactive)
COCCCNC(=O)[C@@H]1c2ccccc2C(=O)N(CC23CC4CC(CC(C4)C2)C3)[C@H]1c1ccc(CO)cc1	-0.162 (inactive)	0.276	4.59 (inactive)	-0.14 (inactive)	3.38 (inactive)	-0.877 (inactive)	2.61	-1.24 (inactive)	-2.34 (inactive)	-4.2	0.0071	1.3	0.0729	-0.193	-0.996	1.12	-0.227 (inactive)	0.0172	0.0814	0.729 (inactive)
CCCC=C(CCC)[C@@H](NC(=O)c1ccccc1)c1ccccc1	-0.845 (inactive)	0.221	1.37 (inactive)	0.894 (inactive)	0.131 (inactive)	0.812 (inactive)	0.316	-0.523 (inactive)	0.304 (inactive)	0.895	-0.956	-0.551	0.46	-0.0621	-0.246	-3.04	0.177 (inactive)	-0.017	-1.49	0.215 (inactive)
Cc1ccc(N2C(=O)c3ccccc3[C@@H](C(=O)NCc3ccccc3)[C@@H]2c2ccc(CO)cc2)nc1	1.85 (inactive)	0.26	2.1 (inactive)	-0.349 (inactive)	-0.199 (inactive)	-0.509 (inactive)	-1.72	-0.109 (inactive)	1.03 (inactive)	0.298	1.08	1.14	-0.296	0.2	1.18	0.532	1.07 (inactive)	0.0567	0.202	0.737 (inactive)
CC(=O)Nc1ccc([C@H]2[C@H](C)CC[C@H]3C(=O)N4[C@@H](CC[C@@H](C)[C@@H]4c4ccc(NC(C)=O)cc4)C(=O)N32)cc1	-0.929 (inactive)	-0.045	1.91 (inactive)	0.586 (inactive)	0.699 (inactive)	0.32 (inactive)	-0.164	0.0427 (inactive)	1.25 (inactive)	0.198	1.04	1.1	0.277	-0.715	-0.439	-1.16	-0.183 (inactive)	-0.365	-0.559	0.553 (inactive)
CCCCCCc1nc(C2CC2)c(C)c2c1[Si](C(C)C)(C(C)C)OC2	2.16 (inactive)	-0.196	2.89 (inactive)	0.176 (inactive)	-0.162 (inactive)	0.0166 (inactive)	3.38	-0.579 (inactive)	-0.404 (inactive)	-1.38	0.632	2.88	-0.693	-0.155	-0.499	0.366	1.56 (inactive)	0.296	0.419	-0.207 (inactive)
O=C1OCC=C[C@H]2OC34C=CCN(Cc5ccccc5)C(=O)[C@H]3N(CCO)C(=O)[C@@H]4[C@@H]12 (stereo not given in full)	2.41 (inactive)	-0.0104	0.286 (inactive)	-0.44 (inactive)	-1.32 (inactive)	-1.34 (inactive)	0.262	1.53 (inactive)	1.18 (inactive)	1.75	0.125	0.474	-0.885	1.12	0.44	-0.255	0.367 (inactive)	-0.0019	-0.216	0.54 (inactive)
